About 18,000 (4.4%) of roughly 410,000 compounds were called active. About 7% were inconclusive and are not listed. Shown is part of a subset that was picked to be rich in actives. A number with no mark means an inactive call. No stated cut-off is given here; in the data, active means activity change below about -60%; inconclusive means no clear call, values can overlap the other calls; inactive means above about -39%.

The source of these data is PubChem BioAssay AID1259415 (National Center for Advancing Translational Sciences (NCATS), 2018).
On the % scale 0 is the no-effect control and ±100 the full control effect.

The experiment in a line: qHTS Assay for inhibitors of the human cytomegalovirus (HCMV). Particulars: HFF cells, HCMV-luciferase reporter, 72 h; at 57.5 µM; hits give low values. A digest of the protocol:
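Luciferase read-out from HCMV-luciferase-infected HFFs (MOI 1 PFU/cell) 72 h post infection at 37C; compounds added after 16 h cell attachment; activity normalized between buffer-only basal and Salinomycin (10uM) inhibitor controls.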
Turning to `CCN(CCCNC(=O)c1cc(Nc2ccc(OC)cc2)nc2ccccc12)c1cccc(C)c1`, the activity change, negative = inhibition was -61.5% (active).

Regarding `Cc1ccc(CSc2oc(-c3cccs3)nc2S(=O)(=O)c2ccc(C)cc2)cc1`, the activity change, negative = inhibition was 12.7%. For `CC1=NNC(=O)C1CC(=O)N/N=C/c1ccncc1` (stereo not given) the value was 42.5%; for `C[n+]1ccc(/C=C/c2c[nH]c3ccccc23)cc1`, -99.1% (active); for `O=C(Cc1ccc(Cl)cc1)Nc1ccc2nn(-c3ccc(Cl)cc3)nc2c1`, 21.1%. With `COc1ccc(N2CCN(C(=O)CCSCc3ccccc3F)CC2)cc1` the figure was -16.4%; with `CC1CN(CCOc2ccccc2[N+](=O)[O-])CC(C)O1` (stereo not given), -21.7%.

Turning to `Cn1c(Cc2csc(N)n2)nnc1SC/C=C/c1ccccc1`, the activity change, negative = inhibition is -18.7%. For `CCOc1cc(NC(=O)c2ccccc2C(=O)O)c(OCC)cc1NC(=O)c1ccccc1F` the value was -3.32%; for `COc1ccccc1C(c1nnnn1C(C)(C)C)N1CCN(Cc2ccccc2)CC1` (stereo not given), -19.3%.

For `CCOc1ccccc1C(=O)NCc1ccc2c(c1)CCN2C(=O)c1ccc(F)cc1`, the activity change, negative = inhibition was -15.6%. Consider `COc1ccc(NC(=O)CCCN2C(=O)C(c3ccccc3)Oc3cccnc32)cc1` (stereo not given), for which the activity change, negative = inhibition is 37.1%. With `CCC(C(=O)Nc1cc(OC)ccc1OC)n1c(=O)c(C(F)(F)F)nc2ccccc21` (stereo not given), the activity change, negative = inhibition was -4.66%. With `Cc1ccccc1OS(=O)(=O)c1cccc([N+](=O)[O-])c1` the figure was -19.5%; with `CC(=NNC(=O)c1ccncc1)c1ccc(Cl)c(Cl)c1`, -31%; with `Cc1ccc(NC(=O)c2ccc(Cl)nc2)cc1S(=O)(=O)N1CCOCC1`, -8.05%. For `N#Cc1cccc(CN2CCC(=O)N([C@H](CO)c3ccccc3)CC2)c1` the value was -24.2%. With `COCCN(C(=O)CCC(=O)Nc1nccs1)C(C(=O)NC(C)(C)C)c1ccc(Cl)cc1` (stereo not given) the figure was -6.27%. Consider `Cc1ccc(/C=N/NC(=O)C2=NNC(c3ccccc3)(c3ccccc3)C2)c(O)c1`, for which the activity change, negative = inhibition was -93.6% (active). With `CCOC(=O)C1C(C)C(C(C)(C)C)N(S(=O)(=O)c2ccc(C)cc2)C1c1ccccc1` (stereo not given) the figure was -77.2% (active); with `Cc1c(NC(=O)C(C)(C)C)cccc1-c1nc2ccccc2s1`, 39.5%. Turning to `CCCOc1ccc(C(=O)C(CCC(CNCC)C(=O)c2ccc(OCCC)cc2)CNCC)cc1` (stereo not given), the activity change, negative = inhibition is -96.5% (active). For `CN(C(=O)c1c(Cl)cnn1C)C12CC3CC(CC(C3)C1)C2` the value was -18.8%; for `Fc1ccc2nc(-c3ccccc3)nc(SCc3nnc(-c4ccccc4)o3)c2c1`, 1.64%.

For `CC(C)(C)N1C(=O)c2c(C(=O)OCc3ccccc3)[nH]c(-c3ccccc3)c2C1=O`, the activity change, negative = inhibition was -12.2%. For `Cc1ccc(-n2nc(CO)c(C(=O)NCCc3ccccc3)n2)cc1` the value was 18.9%; for `COc1ccc(OC)c(NC(=O)C2CCN(S(=O)(=O)c3ccc(C)cc3)CC2)c1`, -12.3%; for `COc1ccc(CCNS(=O)(=O)c2cc(-c3cc(C)no3)ccc2C)cc1OC`, 0%. With `CC(C)(C)C1CCC(C(=O)Nc2cccnc2)CC1` (stereo not given) the figure was -93.5% (active); with `CCCCOc1ccc(CSC(=N)N)cc1[N+](=O)[O-]`, -63.8% (active). With `Cc1ccc(S(=O)(=O)N(C)C)cc1NC(=O)CN1c2cccc3cccc(c23)S1(=O)=O` the figure was -17.7%; with `CCOC(=O)c1ccc(CSc2nnc3cc(C)c4ccccc4n23)cc1`, 0.725%. `Cc1ccc(CCNC(=O)Cn2c(-c3cccs3)cc3cc(F)ccc32)cc1`: the activity change, negative = inhibition was -16.7%.

With `O=C(CCNC(=O)c1ccc([N+](=O)[O-])cc1)Nc1ccccc1N1CCOCC1`, the activity change, negative = inhibition was -0.0167%. For `Cc1c(NC(=O)c2c([N+](=O)[O-])cnn2C)c(=O)n(-c2ccccc2)n1C` the value was 7.76%; for `Fc1ccc(OCc2nn3c(Cn4nnc5ccccc54)nnc3s2)cc1`, -1.96%; for `COc1ccccc1N1CCN(CCCNC(=O)c2cnn(-c3ccccc3Cl)c2C2CCN(C(=O)OC(C)(C)C)CC2)CC1`, -12.2%.

For `COc1cccc2c1cc1c(=O)n(CC(=O)N3CCN(c4cccc(Cl)c4)CC3)nc(C)n12`, the activity change, negative = inhibition was 50.4%. With `COc1ccccc1/C=C/C(=O)OCC(=O)NC1CCCCCC1` the figure was -34.6%.

With `CCN(CC)c1ccc(NS(=O)(=O)c2cc(-c3cc(C)no3)ccc2C)c(C)c1`, the activity change, negative = inhibition is 0%.

Regarding `O=C1CCC(=O)N1CCC(=O)N(C(=O)NC1CCCCC1)C1CCCCC1`, the activity change, negative = inhibition was 14.3%. `CCn1cc(C(=O)NCc2ccccc2)c(=O)c2cc(S(=O)(=O)N3CCCCC3)ccc21`: the activity change, negative = inhibition is 1.38%. For `COC(=O)/C=C\C(=O)Nc1cccc([N+](=O)[O-])c1` the value was -87.4% (active); for `CCn1cc(C(=O)N2CCN(c3cc(Cl)ccc3C)CC2)c(=O)c2cc(S(=O)(=O)N3CCCC3)ccc21`, -11.4%. For `Cc1onc(-c2c(Cl)cccc2Cl)c1C(=O)c1c[nH]c(C(=O)NC2CC2)c1` the value was 16.8%; for `CC(=O)N1CCc2ccc(N)cc21`, -18%; for `O=C(CSc1nnc(-c2cccs2)n1Cc1ccccc1)N1CCc2ccccc2C1`, -10.6%. For `NC(=O)Nc1ccc(C(=O)OCC(=O)NC2CCCc3ccccc32)cc1` (stereo not given) the value was -25.3%; for `COc1cccc(CNCCSc2nnnn2C)c1OCc1ccccc1Cl`, -75.4% (active); for `O=C1/C(=C/c2cccs2)SC(=S)N1C1CCS(=O)(=O)C1` (stereo not given), -80.8% (active).

As for `C#CCN(C[C@@H]1[C@@H](OC(=O)NC2CC2)[C@@H](OC(=O)NC2CC2)Cn2c(=O)ccc(=O)n21)S(=O)(=O)c1ccc(C)cc1`, the activity change, negative = inhibition is -96.3% (active). With `O=C(c1ccco1)n1nc(-c2ccc(Cl)cc2)nc1NCc1ccccc1` the figure was -5.57%. For `Cc1cc(C)cc(OCC(=O)OCC(=O)NC2CCCC2)c1` the value was 0%; for `O=C(Nc1cccc(-c2cscn2)c1)C1CCN(Cc2ccsc2)CC1`, -33.6%. With `COc1ccc(S(=O)(=O)n2nc(C)c(S(=O)(=O)N3CCCCCC3)c2C)cc1` the figure was -17.6%; with `Cc1ccc(CN2CCc3nc(N4CCN(C)CC4)ncc3C2)cc1`, -6.43%; with `COc1ccc(CNC(=O)c2cc3c(-c4ccccc4F)nn(C)c3s2)c(OC)c1`, -64.7% (active). As for `Cc1ccc2c(O)c(Cc3ccccc3)c(=O)[nH]c2n1`, the activity change, negative = inhibition was 22%. With `O=C(CSc1nnc2c(n1)[nH]c1ccccc12)NC1CCCCC1` the figure was -65.5% (active); with `Cc1ccc(Cl)cc1N1CCN(S(=O)(=O)c2cc3[nH]c(=O)c(=O)[nH]c3cc2C)CC1`, 14.4%. For the compound `COc1cccc(NC(=O)c2nn(C34CC5CC(CC(C5)C3)C4)cc2[N+](=O)[O-])c1`, the activity change, negative = inhibition was -71.1% (active). For `CCc1ccccc1NC(=O)N1CCC2(CC1)Oc1ccccc1C(=O)N2Cc1ccccc1F` the value was 6.91%; for `CC(C)c1ccc(NC(=O)c2ccc3c(O)c(S(=O)(=O)c4ccccc4)c(=O)[nH]c3c2)cc1`, 2.46%; for `CCC(=O)c1ccc(OCC(=O)N2CCN(CC(=O)Nc3ccc(C)cc3)CC2)cc1`, 6.75%. As to `O=C(CCS(=O)(=O)c1ccc2c(c1)NC(=O)CO2)Nc1cccc(C(F)(F)F)c1`, the activity change, negative = inhibition was -106% (active). With `CCOc1ccc(OCc2ccc(C(=O)N(C)c3ccccc3)o2)cc1` the figure was 41.3%; with `CC(C(=O)N1CCN(c2ccccc2F)CC1)c1ccc([N+](=O)[O-])cc1` (stereo not given), -11.5%. With `Cc1cccc(OCCNC(=S)NC(=O)c2cccnc2)c1` the figure was -37.9%.

Take `COc1ccc(OC)c(-c2nc(C(N)=O)c3c(n2)n(-c2ccc4c(c2)OCO4)c(=O)n3C)c1`: the activity change, negative = inhibition is 3.83%. With `Cc1cc(C(=O)NC2CCCc3c2cnn3-c2cccc(C)c2C)c(C)o1` (stereo not given) the figure was -73.8% (active). Consider `COc1cc(C(=O)N2CCC(c3ccncc3)CC2)cc(OC)c1OC`, for which the activity change, negative = inhibition is 18%. With `O=C(CCS(=O)(=O)c1ccccc1)N(Cc1cccnc1)c1nc2c(F)cccc2s1` the figure was 112%. With `O=C(NCCc1ccccc1)C(=O)NCC(c1ccco1)S(=O)(=O)c1ccccc1` (stereo not given) the figure was -21.8%. For `Cc1ccc(N(CC(=O)NCc2ccc(Cl)cc2)S(=O)(=O)N(C)C)cc1` the value was -16.9%; for `CC(C)OC(=O)c1sc2nc3c(cc2c1N)C(=O)CCC3`, 45.7%; for `CCS(=O)(=O)N1CCN(C(=O)c2cccs2)CC1`, 14.1%. As to `C=CCC[C@@H](CCCCC)OC(=O)/C=C/[C@@H](O)[C@H](O)C[C@H](O)CC=C`, the activity change, negative = inhibition is -0.272%. With `CC(=O)N1c2ccc(S(=O)(=O)N3CCC(C(=O)NCc4ccc(F)cc4)CC3)cc2CC1C` (stereo not given) the figure was -39.5%. `Cc1nc2ccccn2c(=O)c1NC(=O)c1c(F)cccc1F`: the activity change, negative = inhibition was -14.4%. With `CCOc1ccc(NC(=O)CC2C(=O)N(c3cccc(OC)c3)C(=O)N2C2CCCCC2)cc1` (stereo not given) the figure was 7.53%; with `CN1CCC2(CC1)NC(=O)NC2=O`, 7.02%. For `COc1cccc(CNC(=O)Cn2c(=O)c3cccn3c3ccc(F)cc32)c1OC` the value was 44.7%; for `Cc1c(NC(=O)Nc2ccc(F)c(Cl)c2)c(=O)n(-c2ccccc2)n1C`, 1.88%. Take `NS(=O)(=O)c1ccc(CCNC(=O)COC(=O)COc2cccc(C(F)(F)F)c2)cc1`: the activity change, negative = inhibition is -3.4%.

As to `Cc1ccccc1-c1cc(C(=O)NCc2cccs2)n(CC2CC(c3cccnc3)=NO2)n1` (stereo not given), the activity change, negative = inhibition was -10.2%.
